Test results: PubChem BioAssay AID2391 (Southern Research Specialized Biocontainment Screening …, 2010)
About 410 (0.13%) of roughly 310,000 compounds were called active. Inconclusive results (about 2%) are left out. How the calls were made is not given here. Only a sample is shown. Entries with a potency or affinity are not part of this list.

Test: RSV antiviral activity via CPE protection, HEp-2 cells, primary 10 µM value included (AID 2391)
Details: RSV-induced CPE inhibition, at 10 µM, active compounds read high

CPE inhibition, inactive:
COc1ccc(-c2ccc3c(N)c(C(=O)c4ccc(OC)c(OC)c4)sc3n2)cc1 1.75%, COc1ccc(NC(=O)c2sc3nc(-c4cccnc4)ccc3c2N)cc1OC 1.58%, O=C(Nc1nc(-c2ccccc2)cs1)c1cccc([N+](=O)[O-])c1C(=O)O 0.63%, CCCC(=O)Oc1ccc(C2NC(=O)c3ccccc3O2)cc1OC (configuration not stated) -0.32%, CCNS(=O)(=O)c1ccc(CCC(=O)NCc2ccccn2)cc1 -0.26%, CS(=O)(=O)N1N=C(c2ccco2)CC1c1ccc(Br)cc1 (configuration not stated) -1.1%, CCOc1c(Cl)cc(CNCc2ccccn2)cc1OC 0.14%, C/C(N)=C(/C#N)C(=O)COC(=O)CNS(=O)(=O)c1c(F)cccc1F 1.63%, C/C(N)=C(/C#N)C(=O)COC(=O)CNS(=O)(=O)c1ccc(C)cc1 0.79%, CCOC(=O)c1sc(=NC(=O)c2ccc(OC(C)C)cc2)n(C)c1C -0.02%, Cc1cc[n+](C(C)C(=O)c2ccc(Cl)cc2)cc1 (configuration not stated) 0.43%, COC(=O)C1=C(N)Oc2cc(C)n(Cc3ccccc3)c(=O)c2C1c1ccccc1 (configuration not stated) 3.61%, O=C(Nc1ccccc1N1CCN(C(=O)c2ccc(Cl)cc2)CC1)c1ccc(Br)cc1 10.3%, CN(C)C(=O)COC(=O)c1ccccc1OCC(=O)Nc1ccc(SC(F)F)cc1 0.56%, CC(C)(C)NC(=O)COC(=O)c1ccccc1Nc1ccc(SC(F)F)cc1 20.3%, Clc1cc2nc[nH]c2cc1Cl 2.89%, c1ccc2[nH]cnc2c1 3.25%, OCc1cn(-c2ccc(Cl)cc2)nn1 0.61%, COc1cc(NC(=O)C2CC(=O)N(CCc3ccc(F)cc3)C2)cc(OC)c1OC (configuration not stated) 1.32%, CCCn1c2ccc(F)cc2c2nnc(NN)nc21 2.66%, CCn1c2ccc(F)cc2c2nnc(NN)nc21 8.49%, Cc1nn(-c2ccccc2)cc1/C=N/NS(=O)(=O)c1ccccc1 0.36%, Cc1nc(-c2cccc(S(=O)(=O)N3CCOCC3)c2)cs1 2.05%, O=S(=O)(c1cccc(-c2csc(-c3cccnc3)n2)c1)N1CCOCC1 18.8%, CC(C)(C)c1ccc(C(=O)c2c[nH]c(C(=O)NCCCn3ccnc3)c2)cc1 15.1%, CC(C)[C@H](NC(=O)N1CCn2c1nc1ccccc12)C(=O)NCc1ccc(F)cc1 7.05%, CC(C)[C@H](NC(=O)N1CCn2c1nc1ccccc12)C(=O)NCc1ccco1 5.22%, COc1cc(C(=O)NNC(=O)COc2ccccc2Cl)ccc1OCC(=O)N1CCOCC1 0.6%, O=C(Nc1cccc(NC(=O)c2ccccc2Cl)c1)c1ccco1 2.07%, c1ccc(N2CCN(c3ncnc4scc(-c5cccs5)c34)CC2)cc1 12.1%, COc1ccccc1C(=O)NCCCNc1ccc([N+](=O)[O-])cc1 0.97%, CCn1c(=O)c2cc(C(=O)N(C)c3ccc(OC)cc3OC)sc2c2ccccc21 13.1%, CCn1c(=O)c2cc(C(=O)N(C)c3ccccc3F)sc2c2ccccc21 17.4%, Cc1ccc(-c2nn(-c3ccccc3)cc2CN(Cc2ccccc2)C(=O)c2ccco2)o1 22.2%, Cc1c(CC(=O)N[C@@H](C)C(=O)O)c(=O)oc2c(C)c3occ(-c4ccccc4)c3cc12 6.88%, CCCCC(NC(=O)Cc1c(C)c2cc3c(C)c(C)oc3c(C)c2oc1=O)C(=O)O (configuration not stated) 1.13%, COc1ccc(Cl)cc1N(C(C)C(=O)O)S(C)(=O)=O (configuration not stated) 1.24%, CC(C)COc1ccc(C(=O)NNC(=O)c2ccc(=O)[nH]c2)cc1 0.85%, CCCCn1c(N)c(N(CCOC)C(=O)c2cc(CC)c(C)s2)c(=O)[nH]c1=O 0.21%, COc1ccccc1N(Cc1ccccc1)S(=O)(=O)c1cccc(C(=O)Nc2ccccn2)c1 40.2%, COc1ccccc1N(Cc1ccccc1)S(=O)(=O)c1cccc(C(=O)Nc2ccc(C)cn2)c1 40.7%, Cc1ccc(N(CCC#N)C(=O)COC(=O)C2CCN(S(=O)(=O)c3ccc(C)c(C)c3)CC2)cc1 3.94%, CCN(CC)c1ccc(-c2nnc(SCC(=O)N(CCOC)c3c(N)n(CC(C)C)c(=O)[nH]c3=O)o2)cc1 8.83%, COCCN(C(=O)CSc1nnc(-c2ccc(Cl)cc2)o1)c1c(N)n(CC(C)C)c(=O)[nH]c1=O 2.35%, COc1cc(OC)c2c(C)cc(=O)oc2c1 0.35%, CCc1cc(=O)oc2cc(OC(C)=O)cc(OC(C)=O)c12 5.44%, CCOc1ccccc1N(CC(=O)N1CCC(C(N)=O)CC1)S(=O)(=O)c1ccc(SC)cc1 1.65%, Cc1ccc(Cl)cc1NC(=O)CSc1sc2c(O)cc(=O)[nH]c2c1C#N -0.05%, Cc1ccc(C)c(OCC(=O)NCC(c2ccco2)N2CCCCC2)c1 (configuration not stated) -1.03%, OCCOCCn1c(C(CO)Nc2nc(-c3ccc(Cl)cc3)cs2)nc2ccccc21 (configuration not stated) 9.48%, Fc1ccc(Nc2nc(-c3ccncc3)nc3ccccc23)cc1 4.4%, c1ccc(Nc2nc(-c3ccncc3)nc3ccccc23)cc1 4.52%, COc1ccc(C(=O)NCCn2cc(SCC(=O)NCC3CCCO3)c3ccccc32)cc1 (configuration not stated) 0.51%, Cc1ccc(S(=O)(=O)N2CCC(C(=O)Nc3ccc(S(=O)(=O)N4CCCC4)cc3)CC2)cc1 0.34%, Cc1ccc(NC(=O)C2CCN(S(=O)(=O)c3ccc(F)cc3)CC2)cc1 -1.19%, CC(NC(=O)c1ccccc1NC(=O)c1ccccc1)C(=O)N1CCOCC1 (configuration not stated) 3.72%, CN1CCc2[nH]c3ccc(C(=O)NN)cc3c2C1 -1.2%, Cc1ccc2[nH]c3c(c2c1)CN(C)CC3 -0.58%, CC(C)CNC(=O)c1cccc(NC(=O)Cc2ccc(Br)cc2)c1 15.3%, CC(=O)/C(C#N)=C1\NC(=O)C(Cc2cc(Cl)ccc2Cl)S1 (configuration not stated) 14%, CC(=O)/C(C#N)=C1\NC(=O)C(Cc2ccc(F)cc2)S1 (configuration not stated) 12.6%, CC(=O)/C(C#N)=C1\NC(=O)C(Cc2ccc(C)c(Cl)c2)S1 (configuration not stated) 15%, CCc1ccc(CC2S/C(=C(\C#N)C(C)=O)NC2=O)cc1 (configuration not stated) 6.6%, CC1CCCN(c2nc3c(c(=O)n(C)c(=O)n3C)n2CCSc2nc3ccccc3o2)C1 (configuration not stated) 1.2%, COc1ccccc1NC(=O)C(=O)NCC1COc2ccccc2O1 (configuration not stated) 5.12%, NS(=O)(=O)c1ccc(CCNC(=O)CSc2nc3ccccc3c(=O)n2CCC(=O)N2CCCCC2)cc1 0.56%, Cc1cc(=O)[nH]c(-c2ccccc2O)n1 0.17%, c1csc(-c2nc3ccccc3[nH]2)c1 4.14%, Cn1c(=O)c2[nH]c(-c3ccccc3O)nc2n(C)c1=O 9.42%, c1ccc(-c2nc(-c3cccs3)[nH]c2-c2ccccc2)cc1 1.1%, O=S(=O)(NC(=NCc1ccccc1)c1ccccc1F)c1ccccc1 0.88%, COc1ccc(CNC(=O)CN(Cc2ccc(F)cc2)C(=O)CCC(=O)Nc2nccs2)cc1 0.79%, CC(OC(=O)c1cccc([N+](=O)[O-])c1)C(=O)NCc1ccc2c(c1)OCO2 (configuration not stated) 2.66%, COCc1cc(C)nc(NC2CC(C)(C)NC(C)(C)C2)c1C#N -1.99%, Cn1c2ccccc2c2nnc(SCc3ccc4nonc4c3)nc21 -0.67%, C=CCn1c2ccccc2c2nnc(SCc3ccc4nonc4c3)nc21 3.57%, CCCn1c2ccccc2c2nnc(SCC(=O)Nc3cc(C)on3)nc21 1.54%, CCn1c2ccccc2c2nnc(SCC(=O)Nc3c(C)n(C)n(-c4ccccc4)c3=O)nc21 17.8%, Nc1nnc(COc2cccc(C(F)(F)F)c2)s1 1.04%, COC(=O)c1ccc(C(=O)OC)c(NC(=O)C2CC2)c1 1.03%, COc1ccc2cc(CN(CCCN3CCOCC3)Cc3nnnn3C3CCCC3)c(=O)[nH]c2c1 -0.3%, CCOc1ccccc1N(CC)C(=O)c1ccc2c(=O)n3c(nc2c1)CCCCC3 4.24%, Cc1c(Cl)ccc2c1NC(=O)C21NC(CCC(N)=O)[C@H]2C(=O)N(c3ccc(Cl)cc3)C(=O)[C@H]21 (some centres not stated) 2.04%, C[N+](C)(C)CC/C=C1/c2ccccc2CSc2ccccc21 -0.47%, C/C(=N\O)c1oc2ccc3c(C)cc(=O)oc3c2c1C 21.3%, Cc1ccc(/C(=N\O)c2oc3c(C)c4oc(=O)cc(C)c4cc3c2C)cc1 -1.6%, CCC(Cc1ccccc1)NC(=O)C1CC1 (configuration not stated) -0.41%, O=[N+]([O-])c1ccc(CN2CCN(c3ccc([N+](=O)[O-])cc3)CC2)cc1 8.04%, COc1ccc(CNC(=S)NCc2ccc(OC(C)C)cc2)cc1 3.45%, COc1ccc(Nc2ncccc2C(=O)O)cc1 -0.34%, CC(C)c1ccc(Nc2ncccc2C(=O)O)cc1 10.4%, CCOC(=O)c1c(C)nc2c(c1C)/C(=N/O)CC(C)(C)C2 5.56%
